Measurements taken from PubChem BioAssay (Tox21).
Results filed as inconclusive are left out. Calls of active or inactive are those of the source. Unless noted, the call rests on the fitted dose curve; in most records, active means well fitted curve in the direction sought with a large enough effect in the repeat runs; inconclusive means weak or mixed curves; inactive means no such curve, though single readings can be large; an effect the other way counts as inactive or inconclusive.

Tests used:
[1] = qHTS assay to identify aromatase inhibitors - cell viability counter screen (AID 743084);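 further: cells stimulated with testosterone during compound exposure; nearly all actives have a fitted effect of over 55% in size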
[2] = molecular target: Aryl hydrocarbon receptor (Homo sapiens) (UniProt P35869); assay: qHTS assay to identify small molecule that activate the aryl hydrocarbon receptor (AhR) signaling pathway (AID 743085);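 further: HG2L7.5c1 human HepG2 liver cells with stably integrated DRE-driven firefly reporter; series mostly up to about 70 µM; nearly all actives have a fitted effect of over 15% in size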
Method in brief: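 Compounds were tested in HepG2 hepatocellular carcinoma cells harbouring a stably integrated luciferase gene under control of 20 DREs. Increased reporter signal after 24 h treatment at 37C was taken as AhR activation.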

[3] = qHTS assay to identify small molecule that activate the aryl hydrocarbon receptor (AhR) signaling pathway - cell viability counter screen (AID 743086);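 further: HepG2 liver cells carrying the AhR DRE luciferase reporter; series mostly up to about 70 µM; nearly all actives have a fitted effect of over 45% in size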
Method in brief: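 Cytotoxicity counter screen: CellTiter-Fluor signal (30 min, 37 C) in 4000 HepG2 cells/well carrying the DRE-luciferase reporter, following 24 h compound exposure at 37 C.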

[4] = molecular target: Peroxisome proliferator-activated receptor gamma (Homo sapiens) (UniProt P37231); assay: qHTS assay to identify small molecule antagonists of the peroxisome proliferator-activated receptor gamma (PPARg) signaling pathway (AID 743191; calls by dose curve; further: series mostly up to about 63 µM; nearly all actives have a fitted effect of over 30% in size)
Method in brief: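 Beta-lactamase reporter under UAS control in HEK293H PPARg-bla cells; compound treatment 17 h at 37C. Read-out: fluorescence intensity after 1 h room-temperature incubation with LiveBLAzer B/G FRET substrate.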

[5] = qHTS assay to identify small molecule antagonists of the peroxisome proliferator-activated receptor gamma (PPARg) signaling pathway - cell viability counter screen (AID 743194); further: nearly all actives have a fitted effect of over 55% in size
Method in brief: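 Viability was measured as CellTiter-Glo luminescence in GeneBLAzer PPARg UAS-bla HEK293H cells. These cells had been exposed 17 h at 37 C to compounds together with rosiglitazone at 50 nM final, with the beta-lactamase readout taken in the same wells.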

[6] = qHTS assay for small molecule agonists of the antioxidant response element (ARE) signaling pathway (AID 743202; active means well fitted activation curve with a large enough effect in the signal ratio in the repeat runs, not every such curve was filed as active; the % refers to the signal ratio)
Method in brief: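 After 16 hours of compound treatment at 37 C, HepG2 cells with a stably integrated ARE-driven beta-lactamase reporter were loaded 2 hours at room temperature with LiveBLAzer B/G FRET substrate and fluorescence intensity measured.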

[7] = qHTS assay for small molecule agonists of the antioxidant response element (ARE) signaling pathway - cell viability counter screen (AID 743203; calls by dose curve; further: nearly all actives have a fitted effect of over 55% in size)
Method in brief: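 Parallel cytotoxicity read-out for the ARE-bla screen: HepG2 reporter cells, 16 hrs with compounds, then CellTiter-Glo luminescence.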

[8] = qHTS assay for small molecule activators of the heat shock response signaling pathway - cell viability counter screen (AID 743209); further: nearly all actives have a fitted effect of over 50% in size
Method in brief: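 To flag cytotoxic compounds, HSE-bla HeLa cells plated at 1500 cells/well were dosed for 5 h at 37 C, followed by the reporter FRET read and then CellTiter-Glo, with luminescence recorded 30 min after reagent addition.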

[9] = qHTS assay to identify small molecule agonists of the peroxisome proliferator-activated receptor delta (PPARd) signaling pathway - cell viability counter screen (AID 743211); further: nearly all actives have a fitted effect of over 55% in size
Method in brief: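 Counter screen for cytotoxicity run in parallel with the PPARd reporter screen. Beta-lactamase reporter HEK293H cells exposed to compounds 17 h; ATP-based CellTiter-Glo luminescence quantified viability.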

[10] = molecular target: Peroxisome proliferator-activated receptor delta (Homo sapiens) (UniProt Q03181); assay: qHTS assay to identify small molecule agonists of the peroxisome proliferator-activated receptor delta (PPARd) signaling pathway (AID 743212; calls by dose curve;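 further: HEK293H cells with PPARd UAS beta-lactamase reporter GeneBLAzer system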)
Method in brief: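 Beta-lactamase reporter readout: a ratiometric FRET signal from the LiveBLAzer substrate after 2 h at room temperature. Compound exposure at 37 °C in PPARδ-bla HEK293H cells driven by an upstream activator sequence.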

[11] = qHTS assay to identify small molecule agonists of the farnesoid-X-receptor (FXR) signaling pathway - cell viability counter screen (AID 743218); further: nearly all actives have a fitted effect of over 45% in size
Method in brief: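 Same-well cytotoxicity check on FXR-UAS-bla HEK 293T cells: 5 h attachment, 16 h compound at 37 C, CellTiter-Glo luminescence read at room temperature after 30 min.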

[12] = qHTS assay to identify small molecule antagonists of the farnesoid-X-receptor (FXR) signaling pathway - cell viability counter screen (AID 743221; active means well fitted cell-killing curve with a large enough effect in the repeat runs, not every such curve was filed as active; further: nearly all actives have a fitted effect of over 50% in size)
Method in brief: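 Multiplexed counter screen: viability of FXR-bla HEK 293T cells under agonist stimulation by chenodeoxycholic acid (50 uM, final) and test compound for 16 h at 37 C, measured by CellTiter-Glo luminescence in the reporter wells.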

[13] = molecular target: Vitamin D3 receptor (Homo sapiens) (UniProt P11473); assay: qHTS assay to identify small molecule agonists of the vitamin D receptor (VDR) signaling pathway (AID 743222; calls by dose curve)
Method in brief: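 Using LiveBLAzer B/G FRET detection, agonism was scored in VDR-bla cells exposed overnight (16 h, 37C) to DMSO-dissolved compounds; substrate incubation was 2 h at room temperature.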

[14] = qHTS assay to identify small molecule antagonists of the peroxisome proliferator-activated receptor delta (PPARd) signaling pathway - cell viability counter screen (AID 743213); further: nearly all actives have a fitted effect of over 50% in size
Method in brief: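 CellTiter-Glo was added to PPARd-bla HEK293H wells following 17 h compound treatment in the presence of 300 nM L165041. Luminescence was recorded after 30 min at room temperature.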

[15] = molecular target: Peroxisome proliferator-activated receptor delta (Homo sapiens) (UniProt Q03181); assay: qHTS assay to identify small molecule antagonists of the peroxisome proliferator-activated receptor delta (PPARd) signaling pathway (AID 743215; active means well fitted inhibition curve with a large enough effect in the signal ratio in the repeat runs, not every such curve was filed as active; the % refers to the signal ratio;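 further: cells stimulated with agonist L165041 at 300 nM final during compound exposure; series mostly up to about 62 µM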)
Method in brief: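 Screen format: qHTS, antagonist mode. HEK293H PPARd-bla cells received compound and 300 nM L165041 (final), 17 h, 37 C. Beta-lactamase detected via FRET substrate fluorescence, 2 h, room temperature.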

[16] = qHTS assay for small molecule activators of the heat shock response signaling pathway (AID 743210; active means well fitted activation curve with a large enough effect in the signal ratio in the repeat runs, with a control signal flat, not every such curve was filed as active; the % refers to the signal ratio; further: series mostly up to about 63 µM)
Method in brief: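 Compound exposure lasted 5 h at 37 C in HeLa cells carrying a heat-shock-element-driven beta-lactamase reporter. Read-out: fluorescence intensity after 2.5 h room-temperature loading with LiveBLAzer B/G FRET substrate.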

[17] = molecular target: Bile acid receptor (Homo sapiens) (UniProt Q96RI1); assay: qHTS assay to identify small molecule antagonists of the farnesoid-X-receptor (FXR) signaling pathway (AID 743217; active means well fitted inhibition curve with a large enough effect in the signal ratio in the repeat runs, not every such curve was filed as active; the % refers to the signal ratio)
Method in brief: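 Quantitative HTS, beta-lactamase reporter format: FXR-UAS-bla HEK 293T cells co-treated 16 h at 37 °C with compounds and 50 uM final chenodeoxycholic acid, then read by B/G FRET fluorescence.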

[18] = molecular target: Bile acid receptor (Homo sapiens) (UniProt Q96RI1); assay: qHTS assay to identify small molecule agonists of the farnesoid-X-receptor (FXR) signaling pathway (AID 743220; active means well fitted activation curve with a large enough effect in the signal ratio in the repeat runs, not every such curve was filed as active; the % refers to the signal ratio)
Method in brief: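 FXR-UAS-bla HEK 293T cells carrying a UAS-driven beta-lactamase reporter were plated for 5 h at 37C/5% CO2, then exposed to DMSO-dissolved Tox21 10K compounds for 16 h at 37C. A LiveBLAzer B/G FRET substrate was loaded for 2 h at room temperature before fluorescence reading.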

[19] = molecular target: Vitamin D3 receptor (Homo sapiens) (UniProt P11473); assay: qHTS assay to identify small molecule antagonists of the vitamin D receptor (VDR) signaling pathway (AID 743223; active means well fitted inhibition curve with a large enough effect in the signal ratio in the repeat runs, not every such curve was filed as active; the % refers to the signal ratio)
Method in brief: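 Cells carrying a VDR-driven beta-lactamase reporter (VDR-bla) were co-treated with compound and 3 nM final 1alpha,25-dihydroxyvitamin D3 for 16 h at 37C; reporter activity was measured as FRET substrate fluorescence after 2 h at room temperature.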

[20] = molecular target: Peroxisome proliferator-activated receptor gamma (Homo sapiens) (UniProt P37231); assay: qHTS assay to identify small molecule agonists of the peroxisome proliferator-activated receptor gamma (PPARg) signaling pathway (AID 743094; active means well fitted activation curve with a large enough effect in the signal ratio in the repeat runs, not every such curve was filed as active; the % refers to the signal ratio)
Method in brief: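 Fluorescence-based beta-lactamase readout in HEK293H PPARg UAS-bla cells after 17 h compound exposure (37C) and 1 h B/G FRET substrate incubation at room temperature.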

Measured: Potency

Chain of Aryl hydrocarbon receptor (Homo sapiens) (P35869 whole entry, looked up): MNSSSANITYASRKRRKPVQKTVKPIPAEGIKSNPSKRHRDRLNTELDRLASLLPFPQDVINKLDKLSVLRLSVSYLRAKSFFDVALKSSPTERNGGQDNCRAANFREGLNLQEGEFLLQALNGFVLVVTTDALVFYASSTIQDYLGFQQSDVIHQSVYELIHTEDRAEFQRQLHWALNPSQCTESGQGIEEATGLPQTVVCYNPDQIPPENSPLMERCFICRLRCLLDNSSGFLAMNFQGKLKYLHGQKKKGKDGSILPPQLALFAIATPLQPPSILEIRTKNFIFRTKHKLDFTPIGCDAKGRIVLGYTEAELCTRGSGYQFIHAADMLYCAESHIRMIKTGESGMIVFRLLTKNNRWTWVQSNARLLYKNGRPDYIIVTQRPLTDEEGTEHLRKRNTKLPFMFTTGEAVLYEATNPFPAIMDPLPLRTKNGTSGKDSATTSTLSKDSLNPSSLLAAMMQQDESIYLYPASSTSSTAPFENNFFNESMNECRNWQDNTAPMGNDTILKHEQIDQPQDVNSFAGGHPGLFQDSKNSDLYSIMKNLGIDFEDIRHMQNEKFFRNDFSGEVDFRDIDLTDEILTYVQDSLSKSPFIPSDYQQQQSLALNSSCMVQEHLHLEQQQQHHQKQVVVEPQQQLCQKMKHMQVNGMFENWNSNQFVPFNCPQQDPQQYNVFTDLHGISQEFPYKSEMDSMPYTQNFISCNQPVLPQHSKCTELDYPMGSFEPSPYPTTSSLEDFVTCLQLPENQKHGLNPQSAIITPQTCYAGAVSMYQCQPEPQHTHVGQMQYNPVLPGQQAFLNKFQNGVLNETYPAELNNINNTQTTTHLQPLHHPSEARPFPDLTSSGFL
Chain of Vitamin D3 receptor (Homo sapiens) (P11473 whole entry, looked up): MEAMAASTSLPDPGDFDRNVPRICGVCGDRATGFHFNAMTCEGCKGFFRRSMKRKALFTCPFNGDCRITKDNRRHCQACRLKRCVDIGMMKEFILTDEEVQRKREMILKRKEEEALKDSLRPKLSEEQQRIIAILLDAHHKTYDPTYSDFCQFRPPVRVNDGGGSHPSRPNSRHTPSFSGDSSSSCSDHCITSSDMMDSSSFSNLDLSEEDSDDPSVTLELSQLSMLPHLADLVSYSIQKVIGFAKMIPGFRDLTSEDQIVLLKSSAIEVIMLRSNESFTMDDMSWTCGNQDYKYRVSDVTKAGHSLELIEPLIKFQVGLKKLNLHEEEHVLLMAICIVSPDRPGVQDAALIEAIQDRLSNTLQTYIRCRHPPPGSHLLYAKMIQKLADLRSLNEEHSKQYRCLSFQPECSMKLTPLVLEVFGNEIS
Chain of Bile acid receptor (Homo sapiens) (Q96RI1 whole entry, looked up): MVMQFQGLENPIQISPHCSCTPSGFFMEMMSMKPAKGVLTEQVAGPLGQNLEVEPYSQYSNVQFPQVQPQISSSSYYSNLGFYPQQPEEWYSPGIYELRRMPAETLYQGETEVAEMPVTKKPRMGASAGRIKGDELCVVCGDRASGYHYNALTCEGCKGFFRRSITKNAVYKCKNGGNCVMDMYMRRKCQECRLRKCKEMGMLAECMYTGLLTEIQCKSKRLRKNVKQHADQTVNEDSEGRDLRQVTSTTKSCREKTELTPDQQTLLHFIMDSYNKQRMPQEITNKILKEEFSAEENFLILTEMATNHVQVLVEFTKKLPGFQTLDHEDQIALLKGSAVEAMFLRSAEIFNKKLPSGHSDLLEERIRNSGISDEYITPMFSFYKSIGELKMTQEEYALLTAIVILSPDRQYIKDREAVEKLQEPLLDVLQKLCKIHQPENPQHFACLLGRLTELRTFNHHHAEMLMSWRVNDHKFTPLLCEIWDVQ
Chain of Peroxisome proliferator-activated receptor delta (Homo sapiens) (Q03181 whole entry, looked up): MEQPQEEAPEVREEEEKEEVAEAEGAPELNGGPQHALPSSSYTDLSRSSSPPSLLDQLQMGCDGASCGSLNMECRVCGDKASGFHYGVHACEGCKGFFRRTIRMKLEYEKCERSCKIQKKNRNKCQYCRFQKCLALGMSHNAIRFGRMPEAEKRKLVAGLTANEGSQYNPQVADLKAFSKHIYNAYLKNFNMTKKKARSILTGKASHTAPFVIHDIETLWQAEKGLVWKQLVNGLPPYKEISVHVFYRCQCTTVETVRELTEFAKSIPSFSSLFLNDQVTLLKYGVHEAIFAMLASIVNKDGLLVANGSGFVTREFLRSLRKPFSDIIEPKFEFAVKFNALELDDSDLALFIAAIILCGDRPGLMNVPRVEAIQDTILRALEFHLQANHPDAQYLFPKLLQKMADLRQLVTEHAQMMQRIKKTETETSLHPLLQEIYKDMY
Chain of Peroxisome proliferator-activated receptor gamma (Homo sapiens) (P37231 whole entry, looked up): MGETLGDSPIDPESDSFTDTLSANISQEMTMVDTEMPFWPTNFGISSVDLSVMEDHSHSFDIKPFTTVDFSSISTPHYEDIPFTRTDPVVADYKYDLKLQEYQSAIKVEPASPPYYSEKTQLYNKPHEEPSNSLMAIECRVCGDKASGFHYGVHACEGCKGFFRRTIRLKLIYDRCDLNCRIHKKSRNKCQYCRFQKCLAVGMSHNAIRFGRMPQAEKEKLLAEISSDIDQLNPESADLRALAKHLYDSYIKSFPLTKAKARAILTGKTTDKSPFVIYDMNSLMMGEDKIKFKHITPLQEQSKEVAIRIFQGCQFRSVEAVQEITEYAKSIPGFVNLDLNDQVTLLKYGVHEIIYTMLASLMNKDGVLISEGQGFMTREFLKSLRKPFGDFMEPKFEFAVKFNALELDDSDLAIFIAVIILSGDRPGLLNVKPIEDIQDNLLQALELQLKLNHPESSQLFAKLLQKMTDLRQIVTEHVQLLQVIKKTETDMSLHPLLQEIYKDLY

C[C@]12C(=O)OC(=O)[C@H]1[C@H]1C=C[C@@H]2C1
inactive: [1] | [2] | [3] | [4] | [5] | [6] | [7] | [8] | [9] | [10] | [11] | [12] | [13]

C=C(C)C(=O)OCCOP(=O)(O)O
inactive: [1] | [2] | [3] | [4] | [5] | [6] | [7] | [8] | [9] | [10] | [14] | [15] | [11] | [12] | [13]

ClC(Cl)Cl
inactive: [1] | [2] | [3] | [5] | [6] | [7] | [8] | [16] | [9] | [14] | [17] | [11] | [18] | [12] | [19]

CCN(CC)C(=O)N(CC)CC
inactive: [1] | [2] | [3] | [4] | [7] | [8] | [16] | [9] | [14] | [15] | [17] | [18] | [13] | [19]

CN1CCN(c2c(F)cc3c(=O)c(C(=O)O)cn(CCF)c3c2F)CC1
inactive: [1] | [2] | [3] | [4] | [7] | [8] | [16] | [9] | [14] | [15] | [11] | [12]

CC(C)NCC(O)COc1ccc(CCOCC2CC2)cc1 (configuration not stated)
inactive: [1] | [2] | [3] | [7] | [8] | [16] | [9] | [14] | [11] | [12]

CNCCC(Oc1ccccc1OC)c1ccccc1 (configuration not stated)
inactive: [1] | [3] | [20] | [4] | [5] | [6] | [7] | [8] | [16] | [9] | [14] | [15] | [17] | [11] | [18] | [12] | [13]

CC(C)Nc1nc(N)nc(Cl)n1
inactive: [1] | [3] | [20] | [4] | [5] | [6] | [7] | [8] | [16] | [9] | [15] | [11] | [12] | [13] | [19]

O=c1[nH]c(=O)n([C@H]2C[C@H](O)[C@@H](CO)O2)cc1C(F)(F)F
inactive: [1] | [2] | [3] | [7] | [8] | [9] | [10] | [14] | [15] | [11] | [18] | [12]

Cc1cc2nc(N)sc2cc1C
inactive: [1] | [3] | [20] | [4] | [6] | [7] | [8] | [16] | [17] | [11] | [18] | [12] | [13] | [19]
